# The supplement of paper PMC6555819
# Tested on: FXR:RXRa (NR concentration 270 nM, RXRa partner concentration 90 nM)
# Assay: PBM binding z-score (relative to random genomic background probes); higher = stronger binding; sequences stand for … in GC…GCGATTGACAGCGTAGAATGAAGG
# In short: (§1)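 Scanned fluorescence from custom Agilent 4×180K protein-binding microarrays was regression-normalized. Binding z-scores use random background probes as reference. Ligand-free nuclear receptor dimers were incubated on the arrays for 1 h and detected with antibodies against each partner (one per run).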
row,Sequence,PBM binding z-score
1,CCTTACGGGTCACTAACAGGTTATAGCATTTGGA,4.73
2,CCTACTAGGCCAAAGGTCATTGATTCCAATGCTC,5.07
3,TAGCCTAGGTTATTCAGGGGCCAGTATAGAAAGC,0.502
4,ATCGGAAGGTCGTGAGGTGAGTATACAGAAAGGC,2.73
5,CGTCCAAGGTCAATGGTAGGTCAGTGAAAGCATT,6.69
6,TCTAGTTGGTCACGGAGGTCGCACACGACGGGTA,0.941
7,CCGACTGGGGCAGAAAGGTTACCATGCCATCCGG,0.204
8,CCTACTGGGCCAAAAAGGTGATTGATGCCGATAA,-0.195
9,TCATATAGGTAAAGGCGAAAGTCGAACGATATGA,0.173
10,AGAAAGAGGTTAAGATCAGGGAAACAGAATACAT,2.5
11,TCATATAGGTAAGGGTGAAAGTCGAACGATATGA,0.857
12,GGAACGAGGGCATTCGACTTGATAGCATGGCGAT,0.596
13,AGAATGAGGTTATTAAGATCACGGAATTGCGGTC,1.57
14,ATATGTACGTTAGCTGGGGTCATTCAGACTAGGC,3.94
15,CCTTTTAGTTGACCATAAGGGCAACCGAAGCTCG,0.795
16,CCTACTGGGCCAAAGTTCATTGATTCCAATGCTC,2.2
17,ATTCAAAGTTCAGGACGAGGTAACGTAAAGCACG,4.14
18,TCATATATGTAATACAGGTGAAAGTCGGCATCTA,0.656
19,TCTCGGAGGACACGAAAGGTCAGAGTTCGACATC,3.3
20,GCTAGCAGGCCATATGGGTCACTCAATGACGGGC,0.207

row,Sequence,PBM binding z-score
1,CCAGACAGGTGAAAGGTAACTGAGTCTGGTACGC,0.744
2,AGTCAAAGTTCATCTCGGTAACGTAAGATATGCT,6.81
3,AATACAGGGTCATCGTAGGCTAGAGTACGCACAG,7.1
4,CGTCAAAGTTCAACTAAGGTAACGGAAAGCACGC,6.73
5,AATACAGGTTCACTAGGCCAGAGTAGGTACGAAT,1.7
6,ATACCATGGTGATCGTGAGGTCGTTGATACTAAC,0.952
7,TCGAGTAGGTTAGGGGCATTCCGAATGGCGTCGA,0.369
8,AATACAGGGTCATCGTAGGCCAGAGTACGCACAG,7.52
9,ATCTCTAGGTAAAGCTAGTTCAGTGAATGCAAAT,0.153
10,GCGACTGGGGCATCAGCAGGTTACCATCACTTAA,-0.298
11,CAAACTAAGTCACAGAGGTCAAAGTCCGTGCGTA,5.08
12,TGGCCTAGGTCATTCAGGGGCCAGTATAGAAAGC,4.69
13,CAAACTAGGTCACGAAGGGTCAAAGTCGAATGAC,7.24
14,TCTTGTAGATCAATAGAGGTTAACAAAGTGCGCT,0.932
15,TCTTGTCGATCAAGCAGGTTAAGAAAGCCTGAGT,-0.117
16,TAGCCTAGGTCATGCAGGGGCCAGTATAGAAAGC,3.95
17,CCTCGGAGGACAACAGGAAGTCAGAGCTGCCAGA,-0.229
18,AGTCAACGTTCACTAGGTAACGTAAGATTCAGCT,-0.243
19,AAAATGAGGTTATACGTAGATCAGGGAAGAAAGT,2.34
20,TCATATAGTTAAAGGTGAAAGTCGAACGATATGA,0.692

# Tested on: LXRa:RXRa (NR concentration 270 nM, RXRa partner concentration 90 nM)
# Assay: as above
# In short: as §1
row,Sequence,PBM binding z-score
1,CCTTACGGGTCACTAACAGGTTATAGCATTTGGA,4.24
2,CCTACTAGGCCAAAGGTCATTGATTCCAATGCTC,5.49
3,TAGCCTAGGTTATTCAGGGGCCAGTATAGAAAGC,1.27
4,ATCGGAAGGTCGTGAGGTGAGTATACAGAAAGGC,1.85
5,CGTCCAAGGTCAATGGTAGGTCAGTGAAAGCATT,5.38
6,TCTAGTTGGTCACGGAGGTCGCACACGACGGGTA,1.09
7,CCGACTGGGGCAGAAAGGTTACCATGCCATCCGG,0.517
8,CCTACTGGGCCAAAAAGGTGATTGATGCCGATAA,-0.147
9,TCATATAGGTAAAGGCGAAAGTCGAACGATATGA,0.402
10,AGAAAGAGGTTAAGATCAGGGAAACAGAATACAT,2.43
11,TCATATAGGTAAGGGTGAAAGTCGAACGATATGA,0.803
12,GGAACGAGGGCATTCGACTTGATAGCATGGCGAT,0.173
13,AGAATGAGGTTATTAAGATCACGGAATTGCGGTC,1.78
14,ATATGTACGTTAGCTGGGGTCATTCAGACTAGGC,3.99
15,CCTTTTAGTTGACCATAAGGGCAACCGAAGCTCG,0.621
16,CCTACTGGGCCAAAGTTCATTGATTCCAATGCTC,3.36
17,ATTCAAAGTTCAGGACGAGGTAACGTAAAGCACG,4.12
18,TCATATATGTAATACAGGTGAAAGTCGGCATCTA,0.799
19,TCTCGGAGGACACGAAAGGTCAGAGTTCGACATC,4.16
20,GCTAGCAGGCCATATGGGTCACTCAATGACGGGC,0.285

row,Sequence,PBM binding z-score
1,CCAGACAGGTGAAAGGTAACTGAGTCTGGTACGC,0.866
2,AGTCAAAGTTCATCTCGGTAACGTAAGATATGCT,6.1
3,AATACAGGGTCATCGTAGGCTAGAGTACGCACAG,6.2
4,CGTCAAAGTTCAACTAAGGTAACGGAAAGCACGC,6.18
5,AATACAGGTTCACTAGGCCAGAGTAGGTACGAAT,2.58
6,ATACCATGGTGATCGTGAGGTCGTTGATACTAAC,0.604
7,TCGAGTAGGTTAGGGGCATTCCGAATGGCGTCGA,0.403
8,AATACAGGGTCATCGTAGGCCAGAGTACGCACAG,6.07
9,ATCTCTAGGTAAAGCTAGTTCAGTGAATGCAAAT,1.45
10,GCGACTGGGGCATCAGCAGGTTACCATCACTTAA,-0.121
11,CAAACTAAGTCACAGAGGTCAAAGTCCGTGCGTA,5.61
12,TGGCCTAGGTCATTCAGGGGCCAGTATAGAAAGC,3.39
13,CAAACTAGGTCACGAAGGGTCAAAGTCGAATGAC,7.09
14,TCTTGTAGATCAATAGAGGTTAACAAAGTGCGCT,4.21
15,TCTTGTCGATCAAGCAGGTTAAGAAAGCCTGAGT,0.258
16,TAGCCTAGGTCATGCAGGGGCCAGTATAGAAAGC,3.15
17,CCTCGGAGGACAACAGGAAGTCAGAGCTGCCAGA,-0.454
18,AGTCAACGTTCACTAGGTAACGTAAGATTCAGCT,-0.0638
19,AAAATGAGGTTATACGTAGATCAGGGAAGAAAGT,2.36
20,TCATATAGTTAAAGGTGAAAGTCGAACGATATGA,1.27
